In the OligoGym collection:

target: EFNB2; test: pooled miR-30 sensor sort-seq; sequence = guide strand; conditions: shRNA
Also: reference of the scale not given here.

Point of comparison: TTGGAAATCGCAGTTCTGCATA, sensor-assay potency score (higher = more potent) -1.17. Against it:
- TTGATCCAGCAGAACTTGCATC — higher, -0.768
- TTTTCCTTCTTAATAGTGCATC — higher, -0.818

target: EGFLAM; test: as above; conditions: shRNA

Point of comparison: ATAACAATATCTTCTGAGCAGC, sensor-assay potency score (higher = more potent) -1.01. Against it:
- TGAATCACAACACAGTCACTGA — higher, -0.715
- TAAGCTGCTATGCTCACACGAT — higher, -0.515
- ATCTCTGTAGAGCATAACCGTG — lower, -1.58
- TCTCTGTAGAGCATAACCGTGT — higher, -0.368
- TAGTCATTGACACAGAAGCTGT — lower, -1.47
- ACACATTTGATCTTGATCCTGA — higher, 0.527
- TAGAGCATAACCGTGTGCCAAC — lower, -1.37
- TTGAGGTCCACTTCTTGTCGAA — higher, -0.198
- TTAGATATAGACATCTTCTTGC — higher, 0.604
- TTCTTGTCGAAATCTGGCCTGA — higher, -0.665
- TTGATGTGTGATCTCTGGCAGC — higher, -0.345

target: EGF; test: as above; conditions: shRNA

Point of comparison: TTGAGAATTGGCAAACAGCAAA, sensor-assay potency score (higher = more potent) -1.09. Against it:
- TAAATCACTCCTTCCAATCAGA — higher, -0.116
- TTAGTGATTATTTTGGAACGTT — higher, 0.208
- TAATGTGGACAGAACCTCCATC — higher, -0.544
- TTACTTACAATCTTGTAACTGA — higher, 0.581
- TTGTCTTTCTAAATCCACCCAA — higher, 0.0842
- TTGAGTAGGTGATTAGTCGTAG — higher, 0.0164
- TACTGTAATGATTCCTTCCTGT — higher, 0.571
- TATATTACATACTCTCTCTTGC — higher, 0.906
- TTACATACTCTCTCTTGCCTTG — higher, -0.0399
- AAACAAGTTGATGACATCGTTT — higher, -0.985
- TTAATTCTAACCATGTCCTTTC — higher, -0.226
- TTGACCAAATAACTTCTTCATT — lower, -1.32
- TCTTCTGACACTCTAGTCTTGG — higher, -0.41
- TATCGGGTGAGGAACAACCGCT — higher, -0.49
- TAAACCTTTCTACTGGATCAAC — lower, -1.16
- TTGCAAACAAATTATGCTGTGT — higher, 0.205
- TAAATTTTGAAACTACTGGCAA — higher, -0.0191
- TATCAGAACATAGTTTTCCATC — the same, -1.09
- TTCATTAACATCTTCACAGTAC — higher, 0.809
- TTCTGTAATGTTATCTTCTGAC — higher, -0.544
- TTCTCTGTTGTACTGAATCCAA — higher, -0.8
- TTAGATCAACTTCACCACCTGC — higher, -0.392
